{"source": "PubChem BioAssay AID873", "about": "(PCMD, 2007)", "note": "About 1,300 (0.62%) of roughly 210,000 compounds were called active.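 Rule for the calls: active = inhibition of 40% or more; inactive = the rest.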 Only a selection was taken, and actives are over-represented in it overall.", "data": [{"target": "Kallikrein-5 (Homo sapiens) (UniProt Q9Y337)", "sequence (Q9Y337 67-293 limits assumed)": "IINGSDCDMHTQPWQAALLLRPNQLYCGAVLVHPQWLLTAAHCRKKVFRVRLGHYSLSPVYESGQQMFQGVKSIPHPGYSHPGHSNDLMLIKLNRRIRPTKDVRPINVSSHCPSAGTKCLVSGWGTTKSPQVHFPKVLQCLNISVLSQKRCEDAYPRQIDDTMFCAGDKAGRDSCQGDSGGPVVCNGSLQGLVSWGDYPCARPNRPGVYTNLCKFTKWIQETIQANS", "experiment": "inhibition of kallikrein 5 (hK5) activity – biochemical, 1536-well, primary screen (AID 873);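 note: 0% = enzyme controls without compound and 100% = no-enzyme blanks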", "settings": "recombinant hK5, fluorogenic AMC substrate cleavage; at 5 µM; active compounds read high", "values": [{"smiles": "CC(C)n1c(=O)c(C=Nc2ccc(Br)cc2)c(O)n(Cc2ccco2)c1=O", "inhibition": "115% (active)"}, {"smiles": "CC(C)c1ccc(-n2c(O)c(/C=N/N3CCOCC3)c(=O)[nH]c2=S)cc1", "inhibition": "-2.01% (inactive)"}, {"smiles": "O=C(O)COc1ccccc1/C=C1\\C(=O)NC(=O)N(CCC2=CCCCC2)C1=O", "inhibition": "0.1% (inactive)"}, {"smiles": "CN(C)CC1Oc2ccccc2OC1(O)c1ccccc1", "note": "(stereo not given)", "inhibition": "-2.65% (inactive)"}, {"smiles": "O=c1[nH]c(=O)n(Cc2ccccc2)c(O)c1/C=N/Nc1c(F)c(F)c(F)c(F)c1F", "inhibition": "3.18% (inactive)"}]}]}
